# Measurements as given in PubChem BioAssay (NCI).
# Several values for one entry are separate records, joined by “and”; a condition that tells them apart may be missing. Equal entries are not always repeated. This is part of a sample that, as a whole, favours compounds with a hit. Of some 83,000 tested, about 20% had one in any assay.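 Step 1: grow cells in 96-well plates. Step 2: add test compound at a single concentration. Step 3: incubate 48 h. Step 4: record percent growth.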 Activity calls are given as the source filed them. Rule for the calls: active = growth percent below 10; inactive = the rest.
# Assays:
# Experiment in all cases: NCI-60 one-dose screen, 48 h (100 = growth as untreated, 0 = no growth, -100 = all killed)
# [1] = test system: RPMI-8226 leukemia
# [2] = test system: OVCAR-8 ovarian
# [3] = test system: OVCAR-5 ovarian
# [4] = test system: OVCAR-4 ovarian
# [5] = test system: SK-OV-3 ovarian
# [6] = test system: IGROV1 ovarian
# [7] = test system: HS 578T breast
# [8] = test system: NCI/ADR-RES ovarian
# [9] = test system: SR leukemia; conditions: 10 µM unless noted
# [10] = test system: OVCAR-3 ovarian
compound,measurement,setting,value
O=C(Nc1c(Cl)cccc1Cl)Oc1cccc2cccnc12,growth,[1]; 10 µM,45.7% (inactive)
same,growth,[1]; 100 µM,2.58% (active)
same,growth,[2]; 10 µM,27% (inactive)
same,growth,[2]; 100 µM,10.2% (inactive)
same,growth,[3]; 10 µM,103% (inactive)
same,growth,[3]; 100 µM,34.1% (inactive)
same,growth,[4]; 10 µM,15.9% (inactive)
same,growth,[4]; 100 µM,14.5% (inactive)
same,growth,[5]; 10 µM,65.4% (inactive)
same,growth,[5]; 100 µM,18% (inactive)
same,growth,[6]; 10 µM,27% (inactive)
same,growth,[6]; 100 µM,14.4% (inactive)
same,growth,[7]; 10 µM,90.6% (inactive)
same,growth,[7]; 100 µM,46.6% (inactive)
same,growth,[8]; 10 µM,13.5% (inactive)
same,growth,[8]; 100 µM,3.5% (active)
O=C1C2=C(Nc3cc([N+](=O)[O-])ccc3N2)OC1c1c2ccccc2cc2ccccc12 (stereo not given),growth,[9],23.5% (inactive)
same,growth,[1]; 10 µM unless noted,15% (inactive)
same,growth,[2]; 10 µM unless noted,47.5% (inactive)
same,growth,[3]; 10 µM unless noted,75.8% (inactive)
same,growth,[4]; 10 µM unless noted,50% (inactive)
same,growth,[6]; 10 µM unless noted,52.3% (inactive)
same,growth,[7]; 10 µM unless noted,73.6% (inactive)
N#CSCc1ccc(CSC#N)c(Cl)c1,growth,[1]; 10 µM unless noted,41.9% (inactive)
same,growth,[2]; 10 µM unless noted,95.6% (inactive)
same,growth,[3]; 10 µM unless noted,96.7% (inactive)
same,growth,[4]; 10 µM unless noted,85.2% (inactive)
same,growth,[5]; 10 µM unless noted,115% (inactive)
same,growth,[6]; 10 µM unless noted,91.2% (inactive)
same,growth,[10]; 10 µM unless noted,77.9% (inactive)
same,growth,[7]; 10 µM unless noted,94.1% (inactive)
S=C(N/N=C/c1ccccn1)Nc1ccccn1,growth,[9],-29% (active)
same,growth,[1]; 10 µM unless noted,-2.91% (active)
same,growth,[2]; 10 µM unless noted,14.2% (inactive)
same,growth,[3]; 10 µM unless noted,49.2% (inactive)
same,growth,[5]; 10 µM unless noted,36.4% (inactive)
same,growth,[6]; 10 µM unless noted,27% (inactive)
same,growth,[10]; 10 µM unless noted,-0.151% (active)
same,growth,[7]; 10 µM unless noted,97.4% (inactive)
same,growth,[8]; 10 µM unless noted,7.98% (active)
CCCCCCCCCCCCCCCC[N+](C)(CCO)Cc1cnc[nH]1 (stereo not given),growth,[1]; 10 µM unless noted,-58.3% (active)
same,growth,[2]; 10 µM unless noted,-4.26% (active)
same,growth,[3]; 10 µM unless noted,-13.7% (active)
same,growth,[4]; 10 µM unless noted,-1.06% (active)
same,growth,[5]; 10 µM unless noted,-21% (active)
same,growth,[6]; 10 µM unless noted,-54.5% (active)
same,growth,[10]; 10 µM unless noted,-36.9% (active)
same,growth,[7]; 10 µM unless noted,-19.4% (active)
same,growth,[8]; 10 µM unless noted,94.5% (inactive)
COC(=O)c1nc(=S)[nH]c(C(=O)OC)c1C(=O)c1ccccn1,growth,[9],-3.79% (active)
same,growth,[1]; 10 µM unless noted,52.8% (inactive)
same,growth,[2]; 10 µM unless noted,20.6% (inactive)
same,growth,[3]; 10 µM unless noted,57.9% (inactive)
same,growth,[4]; 10 µM unless noted,25.3% (inactive)
same,growth,[6]; 10 µM unless noted,24.5% (inactive)
same,growth,[7]; 10 µM unless noted,70.1% (inactive)
same,growth,[8]; 10 µM unless noted,7.03% (active)
Oc1c(Br)cc(Cl)cc1C(c1cc(Cl)cc(Br)c1O)C(Cl)(Cl)Cl,growth,[9],28.5% (inactive)
same,growth,[2]; 10 µM unless noted,14.3% (inactive)
same,growth,[3]; 10 µM unless noted,42% (inactive)
same,growth,[6]; 10 µM unless noted,24.8% (inactive)
same,growth,[10]; 10 µM unless noted,12.7% (inactive)
same,growth,[7]; 10 µM unless noted,21.2% (inactive)
same,growth,[8]; 10 µM unless noted,7.13% (active)
CNc1ccc(N)cc1,growth,[9],119% (inactive)
same,growth,[2]; 10 µM unless noted,113% (inactive)
same,growth,[3]; 10 µM unless noted,106% (inactive)
same,growth,[4]; 10 µM unless noted,89.6% (inactive)
same,growth,[5]; 10 µM unless noted,114% (inactive)
same,growth,[6]; 10 µM unless noted,101% (inactive)
same,growth,[10]; 10 µM unless noted,112% (inactive)
same,growth,[7]; 10 µM unless noted,109% (inactive)
same,growth,[8]; 10 µM unless noted,87.6% (inactive)
Cn1c2c(c3ccccc31)CCN1C[C@@H]3CCCC[C@H]3C[C@@H]21,growth,[9],14.1% (inactive)
same,growth,[1]; 10 µM unless noted,16.7% (inactive)
same,growth,[2]; 10 µM unless noted,20.2% (inactive)
same,growth,[3]; 10 µM unless noted,25% (inactive)
same,growth,[4]; 10 µM unless noted,40.9% (inactive)
same,growth,[7]; 10 µM unless noted,-16.9% (active)
same,growth,[8]; 10 µM unless noted,-36.1% (active)
Cc1ccc(C(=Nc2ccccc2)N=P(c2ccccc2)(c2ccccc2)c2ccccc2)cc1,growth,[1]; 10 µM unless noted,-38.6% (active)
same,growth,[2]; 10 µM unless noted,6.99% (active)
same,growth,[3]; 10 µM unless noted,-5.4% (active)
same,growth,[4]; 10 µM unless noted,29% (inactive)
same,growth,[5]; 10 µM unless noted,-66.3% (active)
same,growth,[6]; 10 µM unless noted,-68.5% (active)
same,growth,[10]; 10 µM unless noted,-37.4% (active)
same,growth,[7]; 10 µM unless noted,-45.8% (active)
same,growth,[8]; 10 µM unless noted,-10.4% (active)
CCOc1ccc(-c2nc3ccc(-c4nc5ccc(N6CCN(C)CC6)cc5[nH]4)cc3[nH]2)cc1,growth,[1]; 10 µM unless noted,-4.63% (active)
same,growth,[2]; 10 µM unless noted,-38.2% (active)
same,growth,[3]; 10 µM unless noted,-45.8% (active)
same,growth,[4]; 10 µM unless noted,-65.1% (active)
same,growth,[5]; 10 µM unless noted,-93.7% (active)
same,growth,[6]; 10 µM unless noted,-82.9% (active)
same,growth,[10]; 10 µM unless noted,-100% (active)
same,growth,[7]; 10 µM unless noted,-58.3% (active)
same,growth,[8]; 10 µM unless noted,61% (inactive)
CC1SC(=S)N(c2ccc(Cl)cc2)C1=O (stereo not given),growth,[1]; 10 µM unless noted,94.8% (inactive) and 79.6% (inactive)
same,growth,[2]; 10 µM unless noted,101% (inactive)
same,growth,[3]; 10 µM unless noted,91.3% (inactive) and 89.6% (inactive)
same,growth,[4]; 10 µM unless noted,97.5% (inactive) and 91.3% (inactive)
same,growth,[5]; 10 µM unless noted,117% (inactive) and 99.4% (inactive)
same,growth,[6]; 10 µM unless noted,128% (inactive) and 92.5% (inactive)
same,growth,[10]; 10 µM unless noted,93.3% (inactive) and 97.7% (inactive)
same,growth,[7]; 10 µM unless noted,161% (inactive) and 132% (inactive)
S=C(NCCNC(=S)[S][Sn]([c]1ccccc1)([c]1ccccc1)[c]1ccccc1)[S][Sn]([c]1ccccc1)([c]1ccccc1)[c]1ccccc1,growth,[1]; 10 µM unless noted,-24% (active)
same,growth,[2]; 10 µM unless noted,-99.2% (active)
same,growth,[3]; 10 µM unless noted,-93.6% (active)
same,growth,[4]; 10 µM unless noted,-100% (active)
same,growth,[5]; 10 µM unless noted,-100% (active)
same,growth,[6]; 10 µM unless noted,-84.8% (active)
same,growth,[10]; 10 µM unless noted,-98.5% (active)
same,growth,[7]; 10 µM unless noted,-14.5% (active)
same,growth,[8]; 10 µM unless noted,-64.5% (active)
Nc1ccc(SSc2ccc(N)cc2)cc1,growth,[9],104% (inactive)
same,growth,[1]; 10 µM unless noted,102% (inactive)
same,growth,[2]; 10 µM unless noted,88% (inactive)
same,growth,[3]; 10 µM unless noted,101% (inactive)
same,growth,[5]; 10 µM unless noted,114% (inactive)
same,growth,[6]; 10 µM unless noted,108% (inactive)
same,growth,[10]; 10 µM unless noted,114% (inactive)
same,growth,[7]; 10 µM unless noted,109% (inactive)
same,growth,[8]; 10 µM unless noted,97.5% (inactive)
CN(C)C(=O)c1ccc(SC(=S)NCc2ccccc2)cc1,growth,[1]; 10 µM,107% (inactive)
same,growth,[1]; 100 µM,-27.3% (active)
same,growth,[2]; 10 µM,106% (inactive)
same,growth,[2]; 100 µM,-6.08% (active)
same,growth,[3]; 10 µM,113% (inactive)
same,growth,[3]; 100 µM,20.1% (inactive)
same,growth,[4]; 10 µM,113% (inactive)
same,growth,[4]; 100 µM,43.8% (inactive)
same,growth,[5]; 10 µM,108% (inactive)
same,growth,[5]; 100 µM,108% (inactive)
same,growth,[6]; 10 µM,116% (inactive)
same,growth,[6]; 100 µM,-28.3% (active)
same,growth,[10]; 10 µM,121% (inactive)
same,growth,[10]; 100 µM,46.9% (inactive)
same,growth,[7]; 10 µM,116% (inactive)
same,growth,[7]; 100 µM,45.7% (inactive)
same,growth,[8]; 10 µM,111% (inactive)
same,growth,[8]; 100 µM,2.6% (active)
CC1(C)CC([P+](c2ccccc2)(c2ccccc2)c2ccccc2)=NN1,growth,[1]; 10 µM unless noted,16.2% (inactive)
same,growth,[2]; 10 µM unless noted,32.3% (inactive)
same,growth,[3]; 10 µM unless noted,67.7% (inactive)
same,growth,[4]; 10 µM unless noted,17.9% (inactive)
same,growth,[5]; 10 µM unless noted,33.2% (inactive)
same,growth,[6]; 10 µM unless noted,-22.8% (active)
same,growth,[10]; 10 µM unless noted,23.7% (inactive)
same,growth,[7]; 10 µM unless noted,72.1% (inactive)
same,growth,[8]; 10 µM unless noted,105% (inactive)
COC(=O)Nc1nc2ccc(C(=O)c3ccccc3)cc2[nH]1,growth,[9],19.8% (inactive) and 2.51% (active)
same,growth,[1]; 10 µM unless noted,45.5% (inactive) and -31.7% (active)
same,growth,[2]; 10 µM unless noted,22% (inactive) and 20.6% (inactive) and 22.1% (inactive)
same,growth,[3]; 10 µM unless noted,20.7% (inactive) and 47.1% (inactive)
same,growth,[4]; 10 µM unless noted,52.6% (inactive) and 72.1% (inactive) and 39.6% (inactive)
same,growth,[6]; 10 µM unless noted,43.2% (inactive) and 13.7% (inactive) and -39.8% (active)
same,growth,[7]; 10 µM unless noted,35.5% (inactive) and 15.8% (inactive) and 21.6% (inactive)
same,growth,[8]; 10 µM unless noted,-28.8% (active) and 4.68% (active) and -3.41% (active)
COc1ccc2nc3cc(Cl)ccc3c(NCCNc3c4ccc(Cl)cc4nc4ccc(OC)cc34)c2c1,growth,[1]; 10 µM unless noted,-34.5% (active)
same,growth,[2]; 10 µM unless noted,-65.4% (active)
same,growth,[3]; 10 µM unless noted,-90.1% (active)
same,growth,[4]; 10 µM unless noted,-43.6% (active)
same,growth,[5]; 10 µM unless noted,-95.6% (active)
same,growth,[6]; 10 µM unless noted,-78.9% (active)
same,growth,[10]; 10 µM unless noted,-92.5% (active)
same,growth,[7]; 10 µM unless noted,-34.9% (active)
same,growth,[8]; 10 µM unless noted,-53.5% (active)
COc1ccc(N=N/N=c2\sc3cc(OC)ccc3n2C)cc1,growth,[1]; 10 µM unless noted,77.3% (inactive)
same,growth,[2]; 10 µM unless noted,75.1% (inactive)
same,growth,[3]; 10 µM unless noted,98.6% (inactive)
same,growth,[4]; 10 µM unless noted,108% (inactive)
same,growth,[5]; 10 µM unless noted,86.3% (inactive)
same,growth,[6]; 10 µM unless noted,91.7% (inactive)
same,growth,[10]; 10 µM unless noted,97.8% (inactive)
same,growth,[7]; 10 µM unless noted,96% (inactive)
same,growth,[8]; 10 µM unless noted,109% (inactive)
Oc1ccc(/C=N/NC(=S)Nc2ccccc2)nc1,growth,[9],-22.7% (active)
same,growth,[1]; 10 µM unless noted,6.99% (active)
same,growth,[2]; 10 µM unless noted,15.2% (inactive)
same,growth,[3]; 10 µM unless noted,34.1% (inactive)
same,growth,[6]; 10 µM unless noted,23.2% (inactive)
same,growth,[10]; 10 µM unless noted,20% (inactive)
same,growth,[7]; 10 µM unless noted,88.5% (inactive)
same,growth,[8]; 10 µM unless noted,3.65% (active)
